19 compounds from PubChem BioAssay (NCATS) can be followed below.

Test [1] can be described thus: AP1 Signaling Pathway (AID 357). Further: on the % scale 0 is the no-effect control and ±100 the full control effect. The method, boiled down:
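AP-1-bla ME-180 cells with beta-lactamase reporter under AP-1 response element, stimulated with EC50 EGF; compounds titrated, 5 hours at 37 degrees Celsius. CCF4 read at 460/530 nm ratio; positive and negative modulators judged by AC50.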

Test [2] addresses Cytochrome P450 1A2 (Homo sapiens) (UniProt P05177). In words: p450-cyp1a2 (AID 410; calls by dose curve; further: potency means the concentration at half of the fitted maximal effect;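 on activity change, negative = inhibition: -100% = full effect of reference inhibitor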). The method, boiled down: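 Luminescent readout of luciferin formed from Luciferin-ME by human CYP1A2; data normalized against complete inhibition by 57 uM furafylline. Enzyme 20nM, substrate 100uM at Km, 100mM KPO4 buffer, 60 min reaction at room temperature.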
The nature of test [3]: NFAT Signaling Pathway (AID 444).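 Further: carbachol stimulus at about its EC50 of 1 µM final; on the % scale 0 is the no-effect control and ±100 the full control effect.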 The conditions noted are these: Jurkat NFAT-bla M1, carbachol, beta-lactamase ratio, 5 h. The method, boiled down: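 Read-out: CCF4 FRET ratio (460 nm/530 nm) after 1 h RT dye loading, used for %activity and AC50 from titration series. Cells: Jurkat NFAT-β-lactamase/M1 line, treated with compound plus 1 uM carbachol for 5 h, 37 °C.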
Test [4] can be described thus: Stat Signaling Pathway (AID 446).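 Further: ME-180 cervical cancer cells given 40 pM IL-6 alongside compound; SIE-controlled beta-lactamase reporter measured as 460/530 nm FRET emission ratio; on the % scale 0 is the no-effect control and ±100 the full control effect.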 The gist of the method:
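Reporter line: ME-180 cervical carcinoma, SIE-beta-lactamase. Treatment: compound with 40 pM IL-6, 5 hrs, 37 C, in low-serum OPTI-MEM with 10 mM HEPES pH 7.3. Detection: 460/530 nm fluorescence.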

The target in test [5] is Glucocorticoid receptor (Homo sapiens) (UniProt P04150). In words: GR-GFP Redistribution (AID 450;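 active means compounds whose dose series gives a full or clear partial fitted curve of increased nuclear translocation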; further: potency means the concentration at half of the fitted maximal effect). The conditions noted are these: U2OS GR-GFP nuclear translocation, laser cytometry, 2 h.
Glucocorticoid receptor (Homo sapiens), sequence (P04150 whole entry, looked up, the tested form may be a part): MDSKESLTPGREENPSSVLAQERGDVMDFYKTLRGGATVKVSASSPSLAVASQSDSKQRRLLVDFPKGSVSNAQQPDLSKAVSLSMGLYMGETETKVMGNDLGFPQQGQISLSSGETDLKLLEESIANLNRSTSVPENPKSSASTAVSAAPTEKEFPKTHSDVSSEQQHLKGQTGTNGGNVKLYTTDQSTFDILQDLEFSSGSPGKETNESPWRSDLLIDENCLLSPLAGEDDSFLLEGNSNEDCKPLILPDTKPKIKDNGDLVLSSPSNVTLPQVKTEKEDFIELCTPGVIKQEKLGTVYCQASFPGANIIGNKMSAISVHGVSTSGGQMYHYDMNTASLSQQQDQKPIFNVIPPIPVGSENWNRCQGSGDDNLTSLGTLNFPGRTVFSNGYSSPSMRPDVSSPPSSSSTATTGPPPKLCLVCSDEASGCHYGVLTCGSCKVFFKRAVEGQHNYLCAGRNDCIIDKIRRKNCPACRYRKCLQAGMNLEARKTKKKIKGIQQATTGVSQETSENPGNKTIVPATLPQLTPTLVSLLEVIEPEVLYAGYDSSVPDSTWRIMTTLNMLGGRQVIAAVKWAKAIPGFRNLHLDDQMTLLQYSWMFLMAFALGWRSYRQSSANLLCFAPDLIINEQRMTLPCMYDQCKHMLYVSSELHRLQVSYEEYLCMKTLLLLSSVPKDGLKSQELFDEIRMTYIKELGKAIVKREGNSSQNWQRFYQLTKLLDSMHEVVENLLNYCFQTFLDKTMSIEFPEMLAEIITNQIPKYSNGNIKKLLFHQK
Test [6] shares this target. In words: GR-EFC Redistribution (AID 451; calls by dose curve; further: potency means the concentration at half of the fitted maximal effect). To be noted: CHO-K1 GR-EFC translocation, beta-gal luminescence, 2 h. The gist of the method: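 Translocation of GR-ED fusion to nuclear EA restores b-gal, read by luminescence after 1 h room-temperature detection. Engineered CHO-K1 biosensor cells, 1,000/well, exposed 2 h at 37 C to titrations up to 46 uM final.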
Test [7] can be described thus: Cell Viability - BJ (AID 421; calls by dose curve;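 further: potency means the concentration at half of the fitted maximal effect; cells exposed to compound for 40 hours at 37 °C before readout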). The conditions noted are these: BJ fibroblast viability, qHTS. The method, boiled down:
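Cytotoxicity as drop in intracellular ATP (CellTiter-Glo, 20 min RT) after 40 hr compound exposure of BJ fibroblasts at 37 °C. Titrations scaled between DMSO and 100 uM tamoxifen, Hill-fitted for AC50.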
For orientation: In qHTS, concentration-response curves come from the screen itself.

Test [8] can be described thus: Cell Viability - Jurkat (AID 426;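 active means dose-dependent loss of cell ATP signal giving a full or clear fitted curve, ranked by lower potency value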;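 further: potency means the concentration at half of the fitted maximal effect; cells exposed to compound for 40 hours at 37 °C before ATP read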). To be noted: qHTS. The gist of the method: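 qHTS, 1536-well; Jurkat E6-1, 5000 cells/well, complete medium; cpd 40 hr, 37 °C; CellTiter-Glo 20 min RT; luminescence. AC50 by Hill fit.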
Test [9] in a line: Cell Viability - Hek293 (AID 427;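 active means compounds whose dose-response curve shows a full or clear partial loss of cell viability, called from curve shape rather than a numeric limit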;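 further: potency means the concentration at half of the fitted maximal effect; cells exposed to compound for 40 hours at 37 °C before reading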). To be noted: qHTS. The method, boiled down: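 Luminescent ATP content (CellTiter-Glo, 20 min at room temperature) was measured after a 40 hr, 37 °C compound exposure of HEK293 cells. AC50 values came from Hill-equation fits of qHTS concentration-response data normalized to DMSO and 100 uM tamoxifen.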
Test [10] can be described thus: Cell Viability - MRC5 (AID 434; calls by dose curve;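 further: potency means the concentration at half of the fitted maximal effect; cells exposed to compound for 40 hours at 37 °C; potency reflects cytotoxicity seen as loss of intracellular ATP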). To be noted: MRC5 lung fibroblast viability, qHTS. The gist of the method:
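qHTS cytotoxicity in human lung fibroblast MRC5 cells; 40 hr treatment, 37 °C; cellular ATP by luciferase luminescence; DMSO = 0%, 100 uM tamoxifen = 100% inhibition; Hill-fit AC50.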

Each structure is given as a SMILES string. Where “and” joins values, the source holds several entries; their conditions need not be identical. Equal values may be shown once. Records with an inconclusive call do not appear. A structure can be active in one record and inactive in another. Calls of active or inactive are those of the source. Unless noted, the call rests on the fitted dose curve; in most records, active means well fitted curve in either direction with a large enough effect (not every such curve was filed as active); inconclusive means small, poorly fitted or top-dose-only effect, or another doubt; inactive means flat fitted curve, though single readings scatter.

Cytochrome P450 1A2 (Homo sapiens), sequence (P05177 whole entry, looked up): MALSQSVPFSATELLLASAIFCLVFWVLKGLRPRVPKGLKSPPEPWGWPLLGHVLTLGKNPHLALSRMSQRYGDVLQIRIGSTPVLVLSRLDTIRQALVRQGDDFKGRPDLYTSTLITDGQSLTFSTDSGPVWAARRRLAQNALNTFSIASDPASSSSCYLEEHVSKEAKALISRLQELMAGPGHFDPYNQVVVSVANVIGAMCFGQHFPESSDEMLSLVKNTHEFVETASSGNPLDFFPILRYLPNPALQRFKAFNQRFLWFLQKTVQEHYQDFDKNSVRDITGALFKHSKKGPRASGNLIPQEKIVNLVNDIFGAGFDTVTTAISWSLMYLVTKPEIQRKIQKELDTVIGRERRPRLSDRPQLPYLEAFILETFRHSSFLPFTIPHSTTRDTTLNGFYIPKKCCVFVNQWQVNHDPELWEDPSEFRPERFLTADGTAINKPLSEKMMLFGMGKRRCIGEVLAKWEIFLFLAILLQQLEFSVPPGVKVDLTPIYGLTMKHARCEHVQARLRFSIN

Consider `O=c1c(O)c(-c2cc(O)c(O)c(O)c2)oc2cc(O)cc(O)c12`, for which the call in [1] and in [4] was inactive. In addition, the Potency was 5.01 µM (active) and 2 µM (active) and 7.94 µM (active) in test [2]; > 46 µM (inactive) and > 20.6 µM (inactive) in test [5]; > 46 µM (inactive) and > 20.6 µM (inactive) in [6]. The activity change, negative = inhibition in test [3] (at 17.2 µM (top of the series)) is -3.39% (inactive); in test [3] (at 38 µM (top of the series)) it was 11.8% (inactive).

Take `CCOc1cc(CC(=O)N[C@@H](CC(C)C)c2ccccc2N2CCCCC2)ccc1C(=O)O`: the result in [1] and in test [4] was inactive. Further, in test [2], the Potency result is “inactive”. For the same compound, the activity change, negative = inhibition in test [3] (at 17.2 µM (top of the series)) is -1.28% (inactive). Moreover, the results for the Potency in test [5] and in test [6] were 2.1 µM (active) and > 20.6 µM (inactive), respectively.

For `NNc1nncc2ccccc12`, the compound was called inactive in [1] and in [4]. The Potency in [2] is 3.16 µM (active) and 1 µM (active); in [5], > 46 µM (inactive) and > 20.6 µM (inactive); in test [6], > 46 µM (inactive) and > 20.6 µM (inactive). Besides, the figures for the activity change, negative = inhibition in test [3] (at 17.2 µM (top of the series)) and in test [3] (at 38 µM (top of the series)) were -29.1% (inactive) and 8.48% (inactive), respectively.

As for `O=c1cc(N2CCOCC2)oc2c(-c3ccccc3)cccc12`, the outcome in [1] and in [4] was inactive. The Potency was 1.58 µM (active) and 200 nM (active) in test [2]; > 46 µM (inactive) in test [5]; > 46 µM (inactive) in test [6]. In [3] (at 38 µM (top of the series)), the activity change, negative = inhibition was -14.3% (inactive).

`CCc1nc(N)nc(N)c1-c1ccc(Cl)cc1`: the call in test [1] and in test [4] was inactive. Also, the Potency in test [2] is 10 µM (active); in test [7] it was > 92 µM (inactive); in test [8], 3.02 µM (active); in test [9], 1.64 µM (active); in [10], > 92 µM (inactive); in test [5] it was > 20.6 µM (inactive). In addition, the Potency in [6] was > 20.6 µM (inactive). Further, the activity change, negative = inhibition in test [3] (at 17.2 µM (top of the series)) is -6.33% (inactive) and 6.33% (inactive).

For `Cc1cccc(C#Cc2ccccc2)n1`, the call in test [1] and in [4] was inactive. For the same compound, the Potency in [2] is 631 nM (active) and 158 nM (active); in test [5], > 46 µM (inactive); in [6], > 46 µM (inactive). Also, the activity change, negative = inhibition in [3] (at 38 µM (top of the series)) is -6.27% (inactive).

For `COc1c2occc2cc2ccc(=O)oc12`, the compound was classed as inactive in test [1] and in test [4]. Also, the Potency in test [7] is > 92 µM (inactive); in test [8], > 92 µM (inactive); in test [9], > 92 µM (inactive); in test [10], > 92 µM (inactive); in test [5], > 20.6 µM (inactive); in test [6] it was > 20.6 µM (inactive). Further, in test [3] (at 17.2 µM (top of the series)), the activity change, negative = inhibition was 0.388% (inactive).

Regarding `NCCCCNCCCN`, the outcome in [1] was inactive. The Potency entry in [2] was “inactive and 31.6 µM (active)”; in test [5], > 46 µM (inactive); in [6] it was > 46 µM (inactive). The activity change, negative = inhibition in [3] (at 38 µM (top of the series)) is -4.2% (inactive).

Take `CC1(C)NC(=O)N(c2ccc([N+](=O)[O-])c(C(F)(F)F)c2)C1=O`: the result in test [1] and in [4] was inactive. Further, the Potency in test [2] was 12.6 µM (active) and 3.16 µM (active) and 2.51 µM (active). For the same compound, the activity change, negative = inhibition is -3.85% (inactive) in [3] (at 17.2 µM (top of the series)) and 1.13% (inactive) in test [3] (at 38 µM (top of the series)).

Regarding `Nc1ccc(S(N)(=O)=O)cc1`, the compound was called inactive in test [1] and in test [4]. The Potency in [7] is > 92 µM (inactive); in test [8], > 92 µM (inactive); in [9] it was > 92 µM (inactive); in test [10] it was > 92 µM (inactive); in test [5], > 20.6 µM (inactive); in [6], > 20.6 µM (inactive). The activity change, negative = inhibition in test [3] (at 17.2 µM (top of the series)) is -0.0158% (inactive).

For `Oc1ccc(-c2nc(-c3ccc(F)cc3)c(-c3ccncc3)[nH]2)cc1`, the call in test [1] and in test [4] was inactive. Further, the Potency in test [2] is 15.8 µM (active); in test [5], > 46 µM (inactive); in test [6], > 46 µM (inactive).

For the compound `CN1C(C(=O)Nc2ccccn2)=C(O)c2sccc2S1(=O)=O`, the outcome in [1] and in test [4] was inactive. Besides, in [2], the Potency result was “inactive”. Also, the activity change, negative = inhibition in test [3] (at 17.2 µM (top of the series)) was 9.83% (inactive). Besides, the Potency in test [5] and in [6] was > 20.6 µM (inactive) each time.

For `CCCCc1ccc2nc(NC(=O)OC)[nH]c2c1`, the call in [1] and in test [4] was inactive. For the same compound, in test [2], the Potency was 0.501 µM (active).

As for `NC(=NCc1ccccc1)NC(=O)c1nc(Cl)c(N)nc1N`, the compound was called inactive in test [1] and in test [4]. Also, the Potency was 12.6 µM (active) and 10 µM (active) in test [2]; > 46 µM (inactive) and > 20.6 µM (inactive) in test [5]; > 46 µM (inactive) and > 20.6 µM (inactive) in [6]. The activity change, negative = inhibition in [3] (at 17.2 µM (top of the series)) is -15.5% (inactive); in [3] (at 38 µM (top of the series)), -27.8% (inactive).

Turning to `Cc1nc2n(c(=O)c1CCN1CCC(c3noc4cc(F)ccc34)CC1)CCCC2`, the outcome in test [1] and in [4] was inactive. The Potency entry in test [2] was “inactive”.

For `O=C1c2ccccc2-c2n[nH]c3cccc1c23`, the call in test [1] was inactive. In test [2], the Potency is 126 nM (active) and 15.8 nM (active). For the same compound, in test [3] (at 38 µM (top of the series)), the activity change, negative = inhibition was 6.14% (inactive).

With `c1ccc2[nH]c(-c3cscn3)nc2c1`, the compound was classed as inactive in test [1] and in test [4]. The Potency is 0.126 µM (active) in test [2]; > 92 µM (inactive) in test [7]; > 92 µM (inactive) in test [9]; > 92 µM (inactive) in [10]; > 20.6 µM (inactive) in [5]; > 20.6 µM (inactive) in [6]. In addition, in test [3] (at 17.2 µM (top of the series)), the activity change, negative = inhibition is -19.5% (inactive) and -28.1% (inactive).

Turning to `CC(=O)Nc1ccc(O)cc1`, the call in test [1] and in test [4] was inactive. For the same compound, the Potency entry in test [2] was “inactive”. The Potency in [7], in test [8], in test [9] and in test [10] was > 92 µM (inactive) in each case.

As to `COc1ccccc1N1CCN(CCN(C(=O)C2CCCCC2)c2ccccn2)CC1`, the outcome in [1] and in [4] was inactive. The Potency entry in test [2] is “inactive”. In addition, in test [3] (at 38 µM (top of the series)), the activity change, negative = inhibition is 3.68% (inactive). Further, the Potency in [5] and in test [6] was > 46 µM (inactive) throughout.
